aDG glyco up: alpha-DG glycosylation activation. activation, % at 10 µM. Pro5-aDG cells, alpha-DG glycosylation AlphaScreen (IIH6); 0% Pro5, 100% B10-LARGE cell signal. 360,000 compounds, 0.22% hits;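 active means activation of at least 8% versus controls, or a plate z-score of at least 8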;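 further: Pro5 are CHO cells carrying HIG-tagged alpha-DG that lacks glycosylation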
Mot1-301 SUMO: SUMOylation pathway inhibition by Mot1-301 growth rescue; S. cerevisiae Mot1-301 growth rescue, ATP luminescence, 38.5C; percent above DMSO median, 100 means doubled; growth rescue, % at 18.8 µM; 320,000 compounds, 1% hits; AID 2716;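 active means every valid replicate shows activation above 250% relative to neutral control wells; inactive means the rest, any valid replicate at or below 250%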;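 further: OY570 slx delta 5 strain wells were the positive control but not used for scaling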
H9c2 protect: modulators protecting cardiomyocytes from myocardial damage | 360,000 compounds, 0.63% hits | H9c2 cardiomyocytes, H2O2 injury protection, ATPLite, 2 h | protection from H2O2 cell death, % at 20 µM;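 active means compounds giving at least 50% protection of heart cells from peroxide-induced death in the single-dose screen, raw or plate-pattern-corrected value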;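 further: 0% = DMSO wells with peroxide and 100% = DMSO wells without peroxide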
FAS TE block: inhibitors of human fatty acid synthase thioesterase domain; 360,000 compounds, 0.67% hits; inhibition, % at 15 µM; P49327; recombinant FAS-TE, OMFH fluorogenic substrate, fluorescence endpoint;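 active means compounds whose normalised, plate-corrected inhibition of enzyme fluorescence in the single-dose primary screen is 50% or more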;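 further: 0% = DMSO with enzyme and 100% = substrate without enzyme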
MPTP block: blocks calcium-induced mitochondrial swelling; 360,000 compounds, 1.4% hits; AID 602449; isolated mouse mitochondria, Ca2+ swelling absorbance, 30 min; inhibition, % at 10 µM;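 active means inhibition of 50% or more, scaled per plate between neutral and stimulator controls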;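 further: 0% = DMSO wells given calcium and 100% = 1 mM EGTA wells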
Yeast superoxide: caloric restriction mimetics inhibiting age-related superoxide in yeast; S. cerevisiae aged cells, superoxide DHE fluorescence; stronger effect = lower value; superoxide response (% of plate mean), % at 10 µM; 330,000 compounds, 0.18% hits;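 active means superoxide response under a set limit, about three screen SD below normal, cut at about 65% in these data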;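 further: yeast aged for seven days with compound at 30 °C before DHE staining; 100% = average MFI of all compound-treated wells on the plate with controls excluded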
CR mimetic CP: yeast aging superoxide inhibition, cherry pick confirmation. shares compounds with Yeast superoxide. S. cerevisiae aging, superoxide DHE fluorescence; stronger effect = lower value. superoxide response (% of plate), % at 10 µM. 850 compounds, 1% hits. AID 434994;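 active means superoxide signal below 65% of the plate average of sample wells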;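 further: cells aged with compound for 7 days at 30 degrees C before staining; 100% equals mean DHE fluorescence of all compound wells on the plate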
DHE counter: counter-screen for compounds affecting DHE oxidation and fluorescence in yeast; 850 tested, under 10 active; fluorescence response, % at 10 µM; shares compounds with Yeast superoxide; S. cerevisiae BY4741, flow cytometry; stronger effect = lower value;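 active means fluorescence response below 15%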;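 further: percent of the mean fluorescence averaged over all compound wells on the plate; lower means stronger quenching of DHE signal or ROS scavenging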
The depositor's hits bear a star; / = no result shown. Sampled rows, rich in hits. Any-hit rate of the full collection: about 3.8%.

SMILES	aDG glyco up	Mot1-301 SUMO	H9c2 protect	FAS TE block	MPTP block	Yeast superoxide	CR mimetic CP	DHE counter
Cc1c(C(=O)N2CCN(c3cccc(Cl)c3)CC2)cccc1[N+](=O)[O-]	0.9	15.1	-5.8	33.2	0.1	95.6	94.4	98.0
Nc1c(NCc2ccccc2)c(=O)c1=O	0.1	-1.3	-0.2	-6.0	0.6	63.3*	96.2	90.6
Cc1cc2oc(=O)cc(CN3CCN(S(=O)(=O)c4ccc5c(c4)OCCO5)CC3)c2cc1C	0.3	205.4	5.2	25.8	2.1	100.6	/	/
COc1cc(C(N)=O)cc(Cl)c1OCc1ccccc1	-0.1	12.5	0.6	-1.9	-2.1	95.8	/	/
Cc1ccc(NC(=O)NNS(=O)(=O)c2ccc(Br)cc2)cc1	0.0	4.1	10.5	-9.8	-1.5	93.2	/	/
CC12CCCC[C@@H]1CCC1C2CCC2(C)C1CC[C@@]2(O)CNCCO (some centres not stated)	-0.2	75.5	-4.3	-0.4	-1.3	88.6	102.6	94.0
CC(C)(C)Nc1ncnc2c1cnn2-c1ccccc1	0.1	-4.9	-28.2	7.0	0.1	86.6	100.0	94.8
COc1ccc(/C=N/NC(=O)CCN2CCN(c3ccccc3)CC2)c(OC)c1OC	0.2	5.5	-3.6	-8.4	0.0	62.3*	108.4	105.7
CCCCCc1ccc(OCCCC[n+]2ccccc2)c(CCCCC)c1	-0.1	87.7	-23.8	-12.0	9.4	89.3	88.0	96.7
CC(C)c1ccc(NC(=O)CN2CCN(c3ccccn3)CC2)cc1	-0.1	-1.0	-1.9	3.5	0.0	85.4	88.7	93.3
CCc1c(C)nc2cc(-c3ccc(Cl)cc3)[nH]n2c1=O	-0.1	0.1	-5.3	-1.0	0.4	92.0	99.1	96.9
CCn1c(SCC(=O)N2c3ccccc3CCc3ccccc32)nc2c1c(=O)n(C)c(=O)n2C	-0.2	-9.0	31.8	0.7	-1.3	90.4	/	/
CC(=O)Nc1csc2ccccc12	0.0	6.8	-6.2	-2.8	1.2	94.6	/	/
O=C(Nc1ccc(C(=O)N2CCC(N3CCOCC3)CC2)cc1)c1ccc(Br)o1	0.2	-13.5	-8.5	-9.7	-1.4	103.8	/	/
CCn1c2ccccc2c2cc(NC(=O)CC(C)=O)ccc21	-0.5	4.3	-0.8	-5.2	6.5	95.4	100.5	93.4
CCn1c(SCC(=O)Nc2ccc(OC)c(OC)c2)nnc1-c1cccs1	-0.1	-17.5	0.8	-7.9	0.5	96.6	118.5	105.4
CCOC(=O)C1CCN(c2c(C(=O)c3ccccc3)cnc3ccc(Cl)cc23)CC1	0.0	-17.5	-4.8	14.3	-0.2	93.1	/	/
Cc1c(F)cccc1NS(=O)(=O)c1ccccc1C#N	-0.3	0.9	-3.9	-2.1	0.2	89.7	104.5	92.2
Cc1c(C(=O)N2CCN(c3ccccn3)CC2)cccc1[N+](=O)[O-]	0.0	8.6	-1.9	-1.7	0.9	86.3	/	/
CCOP(=O)(OCC)C(NC(=O)Nc1ccc(Cl)cc1)c1ccccc1 (configuration not stated)	0.2	30.1	6.3	-3.6	2.4	99.7	/	/
CC(=O)c1c(-c2ccccc2)c2cc([N+](=O)[O-])ccc2[nH]c1=O	0.0	27.1	33.9	4.9	0.8	59.4*	110.5	106.3
COc1cc(NC(=O)CN2CCN(c3ccccc3F)CC2)cc(OC)c1	0.0	13.7	1.0	-2.2	-0.5	106.3	/	/
CC(C)N1C(=O)C2(OCCCO2)c2cc(Br)ccc21	0.1	5.4	-0.4	8.0	-1.0	60.3*	121.8	110.3
COc1cc(C(=O)N2CCN(C(=O)c3cc(-c4ccccc4)n[nH]3)CC2)cc(OC)c1OC	-0.2	-9.5	6.0	-3.0	-1.0	63.2*	97.0	88.5
CN(CC(O)Cn1c2ccccc2c2ccccc21)S(C)(=O)=O (configuration not stated)	0.5	267.8	13.8	-8.7	-1.7	100.8	100.7	96.9
SMILES	aDG glyco up	Mot1-301 SUMO	H9c2 protect	FAS TE block	MPTP block	Yeast superoxide	CR mimetic CP	DHE counter
CCC1(c2ccc(F)cc2)NC(=O)N(CC(=O)Nc2cccnc2Cl)C1=O (configuration not stated)	-0.3	10.6	3.0	-6.6	-0.3	63.8*	117.2	100.9
COc1cc(OC)cc(C(=O)O/N=C(\N)c2ccncc2)c1	-0.1	4.1	13.9	-13.3	0.9	61.6*	111.9	109.9
COc1ccc(Cl)cc1S(=O)(=O)N1CCCC1=O	0.8	-10.8	-2.9	-6.0	0.8	97.8	108.8	98.7
CC(NC(=O)C1CCN(S(=O)(=O)c2cc([N+](=O)[O-])ccc2Cl)CC1)c1ccccc1 (configuration not stated)	0.3	8.4	5.0	22.3	3.8	96.0	/	/
CC(C)(C)NC(=O)c1cccc2c1-c1ccccc1C2=O	-0.1	-10.1	-1.9	2.7	-0.4	41.8*	103.5	110.7
COc1ccc(C(=O)N2CCN(c3cccc(Cl)c3)CC2)c(OC)c1	0.2	-0.1	1.6	3.3	0.7	103.7	107.6	99.8
COc1ccc2c3c(cccc13)N(C)N=C2C	0.3	-10.9	-10.3	-14.2	1.5	59.0*	73.8	94.9
COc1cc(CO)c(Br)cc1OCC(N)=O	-0.2	70.4	-2.0	-8.6	1.8	94.6	/	/
CC1(C(=O)Nc2cnc3ccccc3c2)CCN1C(=O)CC(c1ccccc1)c1ccccc1 (configuration not stated)	0.0	/	3.3	18.9	1.8	/	/	/
Cc1ccc(SCc2nc3ccccc3n2CC(=O)Nc2ccccc2)cc1	0.2	-10.7	-4.9	15.8	10.3	99.3	/	/
O=C(c1ccc(Cl)c(S(=O)(=O)N2CCOCC2)c1)N1CCc2ccccc2C1	0.1	-2.8	0.4	0.8	-0.2	85.8	/	/
CC1NC(=O)c2cc3ccccc3cc2-n2c1nc1ccccc1c2=O (configuration not stated)	-0.3	/	10.8	-4.8	1.9	/	/	/
Cc1cc(Br)ccc1NC(=O)CN1CCN(c2ccccn2)CC1	0.0	5.7	-9.6	1.5	0.6	106.5	95.7	91.3
Cc1ccc(NC(=O)CN(C)C(=O)Cn2c(=O)oc3ccccc32)cc1	0.1	6.4	-12.5	-13.1	-0.1	123.1	/	/
CCCC(C(=O)Nc1cccc(S(=O)(=O)N2CCCC2)c1)c1ccccc1 (configuration not stated)	0.6	11.0	-1.3	24.0	1.1	102.0	/	/
O=C(C1CCCO1)N1CCN(S(=O)(=O)c2ccc(Cl)cc2)CC1 (configuration not stated)	-0.1	0.1	-2.0	-4.7	0.9	109.6	/	/
CC1CCCCN1S(=O)(=O)c1ccc(C(=O)Nc2nnc(-c3ccco3)o2)cc1 (configuration not stated)	0.8	-25.5	22.4	-3.9	-2.1	102.3	99.0	91.1
CC(C)Nc1ncnc2c1cnn2-c1ccc(Cl)cc1	-0.1	3.9	-27.9	5.7	30.0	98.0	90.2	91.2
CCOC1=CC2=C(C(=O)C(Cl)=CC2=O)[C@@H]2CN(S(=O)(=O)c3ccc(C)cc3)[C@@H](c3ccccc3)[C@H]12	-0.2	/	-1.9	14.9	-3.6	/	/	/
